A short description of experiment [1]: qHTS assay to identify small molecule agonists of the vitamin D receptor (VDR) signaling pathway - cell viability counter screen (AID 743224). Also: nearly all actives have a fitted effect of over 50% in size. Also: potency is read from the fitted curve at half-maximal effect. An outline of the steps:
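Luminescence from CellTiter-Glo, read after 30 min at room temperature, reports viability of VDR-bla cells treated with compounds for 16 h at 37C in the wells used for the beta-lactamase FRET read.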

A short description of experiment [2]: qHTS assay to identify small molecule agonists of the NFkB signaling pathway (AID 1159509; active = well fitted curve in the direction sought with a large enough effect in the signal ratio in the repeat runs, not every such curve was filed as active; the % refers to the signal ratio; also: series mostly up to about 61 µM; % is scaled to controls: 0 for no effect and ±100 for the full control effect). Summed up: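 NFkB-bla ME-180 cells carry a beta-lactamase reporter under an NF-kB response element. They were plated overnight, then exposed to compounds for 5 h at 37 C. Read-out is LiveBLAzer FRET after 1.5 hr at room temperature (405 nm excitation; 460/530 nm emission).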

The nature of experiment [3]: qHTS assay to identify small molecule agonists of the NFkB signaling pathway - cell viability counter screen (AID 1159515; calls by dose curve; also: series mostly up to about 61 µM; % is scaled to controls: 0 for no effect and ±100 for the full control effect; nearly all actives have a fitted effect of over 55% in size). An outline of the steps: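 Luminescence from CellTiter-Glo (30 min, room temperature) gives viability, measured in the same wells as the beta-lactamase reporter read. Cells were NFkB-bla ME-180, 2,000 per well, treated 5 hr with compounds.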
The nature of experiment [4]: qHTS assay to identify small molecule agonists of the endoplasmic reticulum stress response signaling pathway (AID 1159516; active = well fitted activation curve with a large enough effect in the signal ratio in the repeat runs, not every such curve was filed as active; the % refers to the signal ratio; also: % is scaled to controls: 0 for no effect and ±100 for the full control effect). An outline of the steps: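 Read-out is beta-lactamase cleavage of a FRET substrate (405 nm excitation; 460 and 530 nm emissions) in ESRE-bla HeLa cells after a 5 hr compound exposure at 37 C. Substrate incubation ran 2 hr at room temperature.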

The nature of experiment [5]: qHTS assay to identify small molecule agonists of the endoplasmic reticulum stress response signaling pathway - cell viability counter screen (AID 1159517; calls by dose curve; also: nearly all actives have a fitted effect of over 50% in size; also: potency is read from the fitted curve at half-maximal effect). Summed up: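 ESRE-bla HeLa cells, 1,500 per well, seeded overnight then treated with compounds for 5 hr at 37 C. After the beta-lactamase read, viability in the same wells is measured by CellTiter-Glo luminescence after 30 min at room temperature.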

Experiment [6] can be described thus: qHTS assay to identify small molecule agonists of the AP-1 signaling pathway - cell viability counter screen (AID 1159525; calls by dose curve; also: nearly all actives have a fitted effect of over 55% in size). An outline of the steps: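 AP-1-bla ME-180 cells in Opti-MEM with 0.5% dialyzed FBS, compound exposure 5 h at 37 C in 15-point titration. Viability read in the same wells as ATP content by CellTiter-Glo luminescence, normalised to tetra-n-octylammonium bromide and DMSO controls.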

Experiment [7] is described as follows: qHTS assay to identify small molecule agonists of the AP-1 signaling pathway (AID 1159526; calls by dose curve; also: % is scaled to controls: 0 for no effect and ±100 for the full control effect).
Experiment [8] has as its target Retinoic acid receptor RXR-alpha (Homo sapiens) (UniProt P19793). Put plainly: qHTS assay to identify small molecule agonists of the RXR signaling pathway (AID 1159527; calls by dose curve; also: % is scaled to controls: 0 for no effect and ±100 for the full control effect; nearly all actives have a fitted effect of over 35% in size). An outline of the steps:
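Read-out: beta-lactamase FRET ratio (405 nm excitation, 460 and 530 nm emission) after 2 hr substrate loading at room temperature. Cells were RXR-alpha-UAS-bla HEK 293T treated with compounds for 16 hr in 2% charcoal-stripped FBS medium.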

Experiment [9] is described as follows: qHTS assay to identify small molecule agonists of the RXR signaling pathway - cell viability counter screen (AID 1159529). Also: nearly all actives have a fitted effect of over 50% in size. Also: potency is read from the fitted curve at half-maximal effect. Summed up: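 HEK 293T RXRa-bla cells, 2% CS-FBS; 5 h settle; cpd 16 h 37 C, 5% CO2; CellTiter-Glo 30 min RT, luminescence. Tetraoctyl ammonium bromide as positive control.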
Experiment [10] can be described thus: qHTS assay to identify small molecule antagonists of the retinoid acid receptor (RAR) signaling pathway - cell viability counter screen (AID 1159551). Also: nearly all actives have a fitted effect of over 35% in size. Also: potency is read from the fitted curve at half-maximal effect. Summed up:
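Luminescent ATP quantitation (CellTiter-Glo) gave cell viability in C3RL4 cells exposed to test chemicals for 6 h at 37 C alongside 1 uM final retinol.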

Experiment [11] in a line: qHTS assay to identify small molecule antagonists of the retinoic acid receptor (RAR) signaling pathway (AID 1159552; also: nearly all actives have a fitted effect of over 50% in size; also: potency is read from the fitted curve at half-maximal effect). An outline of the steps:
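Cells of the C3RL4 line were seeded, incubated overnight, then dosed with compounds in DMSO followed immediately by retinol (1 uM final). Six hours later luciferase detection reagent went in; signal was measured after 30 min at RT.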

A short description of experiment [12]: qHTS assay to identify small molecule agonists of the retinoic acid receptor (RAR) signaling pathway (AID 1159553). Also: % is scaled to controls: 0 for no effect and ±100 for the full control effect. An outline of the steps:
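Luminescence from a RARE-driven luciferase reporter in C3RL4 cells served as the read-out, measured after 30 min with detection reagent at room temperature. Compounds in DMSO were applied for 6 hr at 37 C following overnight seeding.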

Experiment [13] concerns the target Nuclear receptor ROR-gamma (Homo sapiens) (UniProt P51449). Put plainly: qHTS assay to identify small molecule antagonists of the retinoid-related orphan receptor gamma (ROR-gamma) signaling pathway (AID 1159521; also: nearly all actives have a fitted effect of over 50% in size; also: potency is read from the fitted curve at half-maximal effect). Summed up:
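CHO Tet-on RORγ, RORE-luc reporter. Cpd 2 h pre-incubation, then dox hyclate 1 uM final, 16 h, 37 C/5% CO2. ONE-Glo luminescence; decrease = antagonist.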

Experiment [14] is described as follows: qHTS assay to identify small molecule antagonists of the vitamin D receptor (VDR) signaling pathway - cell viability counter screen (AID 743225). Summed up:
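Read-out: CellTiter-Glo luminescence measured 30 min after reagent addition at room temperature. Cells were VDR-bla HEK 293T exposed 16 h at 37C, 5% CO2, to compound with 3 nM final calcitriol agonist.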

We go through 10 molecules from PubChem BioAssay (Tox21).

The structures appear in SMILES notation. Where “and” joins values, the source holds several entries; their conditions need not be identical. Equal entries are not always repeated. Results filed as inconclusive are left out. A structure can be active in one record and inactive in another. Calls of active or inactive are those of the source. Unless noted, calls follow the shape of the dose curve; as a rule, active = well fitted curve in the direction sought with a large enough effect in the repeat runs; inconclusive = weak or mixed curves; inactive = no such curve, though single readings can be large; an effect the other way counts as inactive or inconclusive.

Sequence of Retinoic acid receptor RXR-alpha (Homo sapiens) (P19793 whole entry, looked up): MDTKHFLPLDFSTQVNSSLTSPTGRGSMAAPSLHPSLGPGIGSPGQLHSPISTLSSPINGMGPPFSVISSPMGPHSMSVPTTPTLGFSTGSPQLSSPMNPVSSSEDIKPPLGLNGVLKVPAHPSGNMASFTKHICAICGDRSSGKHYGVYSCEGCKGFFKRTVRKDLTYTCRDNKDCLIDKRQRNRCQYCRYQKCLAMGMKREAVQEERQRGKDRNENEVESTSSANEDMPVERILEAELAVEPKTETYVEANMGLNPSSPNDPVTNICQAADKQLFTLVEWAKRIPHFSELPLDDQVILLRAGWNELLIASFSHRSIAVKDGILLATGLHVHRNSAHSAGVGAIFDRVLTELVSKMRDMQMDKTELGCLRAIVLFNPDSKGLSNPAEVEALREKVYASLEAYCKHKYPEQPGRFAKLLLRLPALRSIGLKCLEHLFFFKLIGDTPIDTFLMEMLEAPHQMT

Consider `O=[N+]([O-])c1cc(N(CCO)CCO)ccc1NCCO`, for which the Potency entry in [1], in experiment [5], in experiment [6], in experiment [7], in experiment [8] and in experiment [9] was “inactive” in each case. The Potency result in [12] is “inactive”. The result in [2], in experiment [3] and in experiment [4] was inactive. In addition, the Potency in experiment [10] was 48.5 µM (active) and 48.6 µM (active); in experiment [11], 30.6 µM (active).

Turning to `COC(=O)Nc1nc2ccc(Sc3ccccc3)cc2[nH]1`, the Potency entry in [1], in experiment [5], in [6], in [7], in experiment [9] and in experiment [10] was “inactive” throughout. Moreover, the Potency result in [11] was “inactive”. Besides, the molecule was classed as inactive in experiment [2], in [3] and in [4]. Moreover, the Potency in experiment [13] is 54.5 µM (active) and inactive.

For `O=S(=O)(O)c1cc(S(=O)(=O)O)c2c(N=Nc3ccccc3)c(O)ccc2c1`, the Potency entry in experiment [1], in [14], in experiment [5], in [6], in experiment [7] and in experiment [8] was “inactive” each time. The Potency result in experiment [9] and in experiment [10] was “inactive” in each case. Also, the result in [2], in experiment [3] and in experiment [4] was inactive.

As to `NCCNCCNCCNCCN`, the Potency entry in experiment [1], in experiment [14], in [13], in experiment [6], in [7] and in experiment [8] was “inactive” in each case. Also, the Potency result in experiment [9] and in experiment [10] was “inactive” throughout. The molecule was classed as inactive in experiment [2], in experiment [3] and in [4]. In experiment [5], the activity change, negative = cytotoxicity was 18.7% [at 6.95 µM] (inactive).

In the case of `Cn1c([N+](=O)[O-])cnc1COC(N)=O`, the Potency result in experiment [1], in experiment [14], in [5], in [13], in [6] and in [7] was “inactive” throughout. The Potency entry in experiment [8], in [9], in experiment [10], in experiment [11] and in experiment [12] was “inactive” each time. Moreover, the molecule was classed as inactive in experiment [2], in experiment [3] and in experiment [4].

Regarding `CCCCCCCCCCCCN`, the Potency entry in [1] is “inactive and 49 µM (active)”; in experiment [5], 11.1 µM (active) and 21.9 µM (active) and 19.8 µM (active); in experiment [9] it was 21.9 µM (active) and inactive; in experiment [10] it was “inactive and 68.6 µM (active)”. Moreover, the molecule was classed as inactive in experiment [2], in experiment [3] and in experiment [4]. For the same molecule, the Potency entry in experiment [13], in experiment [6], in experiment [7] and in experiment [8] was “inactive” throughout.

In the case of `O=C1CCCCC1`, the Potency result in experiment [1], in experiment [14], in experiment [5], in experiment [13], in [6] and in experiment [7] was “inactive” in each case. Moreover, the Potency result in experiment [8], in [9] and in experiment [10] was “inactive” throughout. Moreover, the outcome in experiment [2], in experiment [3] and in experiment [4] was inactive.

`O=C(c1ccc(O)cc1)c1ccc(O)cc1O`: the Potency entry in experiment [1], in experiment [14], in experiment [5], in experiment [13], in experiment [6] and in experiment [7] was “inactive” throughout. Further, the Potency entry in experiment [11] and in experiment [12] was “inactive” each time. For the same molecule, the outcome in experiment [2], in experiment [3] and in experiment [4] was inactive.

As to `CCCCCCOC(C)=O`, the Potency entry in experiment [1], in experiment [14], in experiment [5], in experiment [6], in experiment [7] and in [8] was “inactive” each time. Also, the Potency result in [9] and in experiment [10] was “inactive” in each case. In addition, the outcome in experiment [2], in [3] and in [4] was inactive.

For the molecule `C=C(C)C(=O)OCCCCCC`, the Potency result in experiment [1], in experiment [14], in experiment [5], in [6], in [7] and in experiment [8] was “inactive” in each case. In addition, the Potency result in [9], in experiment [10], in experiment [11] and in [12] was “inactive” in each case. The result in experiment [2], in experiment [3] and in experiment [4] was inactive.
